Test results published in the supplement of paper PMC12024424.
Where a name gives a salt, the structure may show the parent alone.

Test system: Staphylococcus aureus Sa2 (MRSA, cystic fibrosis isolate)
Assay: growth reduction vs untreated control (viable cell count); higher = stronger antibacterial activity; extreme values may be limits of the assay
Conditions: 0.1 mM; 24 h
Experimental: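 Single-dose screen of the MedChem Express Drug Repurposing Library (0.1 mM, 1% DMSO) against planktonic MRSA S. aureus Sa2 (CF isolate) in TSB in 96-well plates, 37 °C aerobic, 24 h. Assays were run in triplicate and repeated twice.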

Row | Structure (SMILES) | growth reduction [%]
1 | COc1cccc2c1cc([N+](=O)[O-])c1c(C(=O)O)cc3c(c12)OCO3 [Aristolochic acid A] | 100
2 | Cc1cc2c(C(C)C)c(O)c(O)c(C=O)c2c(O)c1-c1c(C)cc2c(C(C)C)c(O)c(O)c(C=O)c2c1O [Gossypol] | 100
3 | C[S+]([O-])CCCCN=C=S (stereo not drawn) [Sulforaphane] | 100
4 | O=C(O)c1nn(Cc2ccc(Cl)cc2Cl)c2ccccc12 [Lonidamine] | 90
5 | CC[C@H](C)C1O[C@]2(C=C[C@@H]1C)C[C@@H]1C[C@@H](C/C=C(\C)[C@@H](O[C@H]3C[C@H](OC)[C@@H](O[C@H]4C[C@H](OC)[C@H](NC)[C@H](C)O4)[C@H](C)O3)[C@@H](C)/C=C/C=C3\CO[C@@H]4[C@H](O)C(C)=C[C@@H](C(=O)O1)[C@]34O)O2 (stereo partly drawn) [Emamectin (Benzoate)] | 100
6 | CCNC1=Nc2ccc(Cl)cc2C(C)(c2ccccc2)O1 (stereo not drawn) [Etifoxine] | 100
7 | O=c1[nH]c2ccccc2n1C1CCN(CCCC(c2ccc(F)cc2)c2ccc(F)cc2)CC1 [Pimozide] | 98
8 | O=c1c2ccccc2[se]n1-c1ccccc1 [Ebselen] | 100
9 | O=C(CNC(=O)c1ccc(C2=NOC(c3cc(Cl)cc(C(F)(F)F)c3)(C(F)(F)F)C2)c2ccccc12)NCC(F)(F)F (stereo not drawn) [Afoxolaner] | 98
10 | c1ccc2c(c1)Sc1ccccc1N2CC1CN2CCC1CC2 (stereo not drawn) [Mequitazine] | 96
11 | Fc1ccc(C(OCCN2CCN(CCCc3ccccc3)CC2)c2ccc(F)cc2)cc1 [Vanoxerine (dihydrochloride)] | 99
12 | Cc1cc2c(C(C)C)c(O)c(O)c(C=O)c2c(O)c1-c1c(C)cc2c(C(C)C)c(O)c(O)c(C=O)c2c1O [Gossypol (acetic acid)] | 100
13 | Cc1cc2c(C(C)C)c(O)c(O)c(C=O)c2c(O)c1-c1c(C)cc2c(C(C)C)c(O)c(O)c(C=O)c2c1O [(R)-(-)-Gossypol acetic acid] | 100
